An excerpt weighted towards active compounds, which were near 2.4% of everything screened.
NOD2-RIPK2 inh – inhibitors of human NOD2-RIPK2 interaction; O43353; hit rate 0.38% among 360,000; AID 624267; inhibition, % at 4.98 µM; CHO BLA complementation NOD2-RIPK2, CCF4 ratio; in the data active = inhibition above about 21%;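 also: 0% = vehicle only and 100% = reference blocker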
HSF1 activator – increases HSF-1 driven luciferase reporter signal | NIH3T3-HGL HSF-1 luciferase reporter, MG132, 8 h; 100% = twice DMSO control signal | activation, % at 9 µM | hit rate 1.7% among 300,000 | AID 504408;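 active = mean replicate activation of at least 50% with a set share of replicates each reaching 50%; inconclusive = only one of those two conditions met; inactive = mean below 50% and too few replicates reaching it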;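 also: 0% = median of the neutral control wells and 100% = twice that signal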
TLR4 MyD88 comp – TLR4-MyD88 interaction inhibition in cells; O00206+Q99836; HeLa CL3-4 TLR4/MyD88 BLA complementation, FRET ratio; inhibition, % at 8.4 µM; hit rate 0.18% among 200,000; in the data active = inhibition above about 25%;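 also: 0% = vehicle and 100% = reference inhibitor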
TLR9-MyD88 block – inhibitors of human TLR9-MyD88 binding. Q9NR96+Q99836. CHO BLA complementation TLR9-MyD88, CCF4 FRET ratio. inhibition, % at 4.98 µM. hit rate 0.21% among 340,000. AID 504734;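 active = inhibition above the mean over all tested compounds plus 3 SD, cut at about 21% in these data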;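 also: 0% = DMSO only wells and 100% = clavulanate BLA inhibitor control wells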
HSF1 inh – HSF1 inhibition; activity change, negative = inhibition, % at 7.5 µM (by protocol); hit rate 0.77% among 300,000; NIH3T3-HGL HSE-luciferase, MG132-induced, luminescence 8 h; stronger effect = lower value; AID 2098;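 active = more than half of replicate wells show activity change below -50%, luminescence cut by over half; inconclusive = some wells, but at most half, below -50%; inactive = no replicate well below -50%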;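 also: luciferase reports HSF-1 transcriptional activity via heat shock element; 0% = median of DMSO wells and -100% = zero luminescence signal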
NOD2-RIPK2 conf – NOD2-RIPK2 interaction inhibition confirmed | shares compounds with NOD2-RIPK2 inh | CHO cells, NOD2-RIPK2 BLA complementation, CCF4 FRET | inhibition, % at 4.98 µM | hit rate 70% among 1,200;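 active = mean inhibition across replicates above a set limit taken from the earlier primary screen, cut at about 21% in these data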;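 also: 0% = DMSO-only wells and the high end = clavulanate BLA-blocked wells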
NOD2 BLA counter – counter-screen for NOD2-RIPK2 interaction inhibitors: BLA reporter; shares compounds with NOD2-RIPK2 inh; CHO BLA reporter, CCF4 FRET ratio, counterscreen; inhibition, % at 4.98 µM; hit rate 57% among 1,200;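 active = mean inhibition above the low-control mean inhibition plus three low-control SD, cut at about 11% in these data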;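 also: 0% = DMSO only wells and 100% = clavulanate high control wells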
* hit, by the source's call; ? = inconclusive; . = no result shown.

SMILES	NOD2-RIPK2 inh	HSF1 activator	TLR4 MyD88 comp	TLR9-MyD88 block	HSF1 inh	NOD2-RIPK2 conf	NOD2 BLA counter
O=C(N/N=C/c1cn(-c2ccccc2)nc1-c1cc2ccccc2o1)c1c[nH]c2ccccc12	-1	25	6	-9	6	.	.
Cc1cc(NC(=O)CSc2nc3cc(C(=O)NCCCOC(C)C)ccc3c(=O)n2Cc2ccco2)no1	30*	-14	2	-5	-12	-4	-1
Cc1ccc(SC(C)C(=O)Nc2ccccc2-c2ccccc2)cc1 (centres undefined)	43*	29	-10	-6	11	3	-3
Clc1nc2c(-c3ccccc3)nnn2c2ccccc12	24*	?	.	20	58	80*	62*
CCN(CC)Cc1c(O)ccc2cc(-c3nc4ccccc4n3C)c(=O)oc12	29*	68*	.	-2	25	35*	56*
C=CCOc1ccccc1CNCCCN1CCOCC1	1	9	0	4	-1	.	.
Nc1ccccc1C#Cc1ccc([N+](=O)[O-])cc1	26*	33	.	18	24	4	19*
CCOC(=O)C1CCN(Cc2cc(Cl)c3ccccc3c2O)CC1	28*	97*	.	4	78	4	5
CC1(C)CC(=O)c2cnc(N3CCN(c4ccccc4)CC3)nc2C1	1	8	-7	-2	-7	.	.
C#CCN(C[C@@H]1[C@@H](OC(=O)NCc2ccccc2F)[C@@H](OC(=O)NCc2ccccc2F)Cn2c(=O)ccc(=O)n21)S(=O)(=O)c1ccc(C)cc1	23*	.	.	-2	.	21*	-3
COc1ccc(-n2sc3ccc(F)cc3c2=O)cc1	40*	.	.	16	.	40*	2
CCOc1ccc(S(=O)(=O)N(CC)CC(=O)NC2CC2)cc1	-3	30	.	-9	0	.	.
Cc1cccc(NC(=O)COC(=O)CN2C(=O)C3CCCCC3C2=O)c1C (centres undefined)	-8	.	.	-1	.	.	.
CN(CC1COCCO1)c1nc2nonc2nc1N1CCSCC1 (centres undefined)	34*	2	-23	-16	-2	-2	2
O=C(CCCNC(=O)c1ccc(Cl)cc1)Nc1nccs1	-15	.	.	-16	.	.	.
COC(=O)c1ccc(Cn2nnc3c(=O)[nH]c(C4CCCN(S(=O)(=O)c5cccc(Cl)c5)C4)nc32)cc1 (centres undefined)	-8	17	.	-6	3	.	.
C/C=C/c1cccc(-c2nc(C(=O)N3CCN(C)CC3)cc3c2[C@@H](CCO)N(C(=O)NC(C)C)C3)c1	-2	.	.	.	.	.	.
NC(N)=NS(=O)(=O)c1ccc(NC(=S)NC(=O)c2ccncc2)cc1	2	15	.	2	-4	.	.
CCOC(=O)C1CCCN(S(=O)(=O)c2ccc3c4c(cccc24)C(=O)N3CC)C1 (centres undefined)	27*	.	.	6	.	25*	25*
N#Cc1c(C(F)(F)F)cc(-c2ccco2)nc1SCc1ccccn1	10	6	-6	16	7	.	.
Cc1ccc(-c2noc(N=O)c2NO)cc1	22*	-15	.	.	-3	24*	21*
COc1nn(-c2ccccc2)c(=O)c(Cl)c1Cl	27*	-94	.	-13	-93*	27*	6
CCOC(=O)[C@]12CCC=C1N(Cc1ccc3c(c1)OCO3)C(=O)[C@H](CC(=O)NCc1ccccc1)C2	-5	.	.	.	.	.	.
CCN(CC)CCC(=O)N1C/C(=C/c2ccccc2)C(=O)/C(=C\c2ccccc2)C1	24*	7	.	11	7	47*	-1
CC(=O)NCc1ccc(-c2nc3ccccc3s2)cc1	2	26	-9	4	9	.	.
SMILES	NOD2-RIPK2 inh	HSF1 activator	TLR4 MyD88 comp	TLR9-MyD88 block	HSF1 inh	NOD2-RIPK2 conf	NOD2 BLA counter
O=[N+]([O-])c1ccc(Sc2ccncn2)c([N+](=O)[O-])c1	24*	.	.	12	.	23*	-1
O=C(CCCc1ccncc1)c1ccccc1	2	.	.	-18	.	.	.
O=c1oc2ccccc2cc1-c1nnc(NCc2ccco2)s1	35*	37	21	14	18	36*	41*
N#CC(=C1C=C(Br)C(=NO)C=C1Cl)c1cccc2ccccc12	41*	.	.	-1	.	58*	30*
COc1ccc(C2=NN(c3ccc(C(=O)O)cc3)C(c3ccc(OC)c(OC)c3)C2)cc1 (centres undefined)	25*	4	.	9	2	20	31*
CC(=NO)c1ccc2c(c1)Cc1cc([N+](=O)[O-])ccc1-2	-4	-61	.	-2	-61	.	.
O=C1/C(=C\c2ccc3c(c2)OCO3)CCC/C1=C/c1ccc2c(c1)OCO2	-12	-9	0	-5	1	.	.
COc1ccc(C2=C(c3ccc(OC)c(OC)c3)CN3CCCCC3C2)cc1 (centres undefined)	2	.	.	-3	.	.	.
C/C(N)=C(/C#N)C(=O)CSc1cc(Cl)ccc1Cl	-1	-8	6	-3	11	.	.
CS(=O)(=O)c1ccc(S(=O)CC(=O)OCc2ccccc2)c([N+](=O)[O-])c1 (centres undefined)	25*	-94	16	12	-94*	56*	25*
COc1ccc(-c2nn(-c3ccccc3)cc2C(=O)NC2CC2)cc1	-8	.	.	-4	.	.	.
CCOC(=O)C1=C(C)NC(=S)NC1c1ccc(C)s1 (centres undefined)	3	15	-7	-1	8	.	.
COCCn1c(=O)[nH]c2cc(C(=O)Nc3nnc(C)s3)ccc21	94*	14	.	-8	0	-1	-18
COc1c(Br)cc(Br)cc1C(=O)Nc1ccccc1N1CCCC1	1	-7	.	-4	3	.	.
O=C(NC1CCCCC1)C(c1ccc(C(F)(F)F)cc1)n1c(=O)c(-c2cc3ccccc3[nH]2)nc2ccccc21 (centres undefined)	41*	.	.	.	.	36*	66*
CC(/C=N\NC(=O)c1ccc2c(c1)OCO2)c1ccccc1 (centres undefined)	-2	-24	.	0	-16	.	.
O=C(NCCN1CCOCC1)c1cccs1	2	-3	-9	0	6	.	.
Cc1sc(NC(=O)CCl)c(C(=O)c2ccccc2)c1C	-6	24	7	-8	14	.	.
COC(=O)C1=C(C)Nc2sc(C(N)=O)c(N)c2C1c1ccncc1 (centres undefined)	-9	-8	7	8	-6	.	.
CC(NCc1ccc(OCc2ccc(Cl)cc2)cc1)C(O)c1ccccc1 (centres undefined)	23*	8	5	-2	2	20	9
COc1cc(C=C2C(=O)C=CC2=O)ccc1O	66*	.	.	.	.	93*	30*
CN(C)c1ccc(S(=O)(=O)N2CCC(Cc3ccccc3)CC2)cn1	-5	.	.	4	.	.	.
